Each structure is given as a SMILES string. Several values for one entry are separate records, joined by “and”; a condition that tells them apart may be missing. Equal values may be shown once. Activity calls are given as the source filed them. Unless noted, calls come from the whole dose curve; as a rule, active = well fitted curve in the direction sought with a large enough effect in the repeat runs; inconclusive = weak or mixed curves; inactive = no such curve, though single readings can be large; an effect the other way counts as inactive or inconclusive.

A short description of experiment [1]: qHTS assay for identifying genotoxic compounds that show differential cytotoxicity against isogenic chicken DT40 cell lines with known DNA damage response pathways - wild type cell line (AID 743012). Note: nearly all actives have a fitted effect of over 60% in size. Note: potency is the fitted concentration of half-maximal effect. The procedure, abridged: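 Viability by ATP luminescence (CellTiter-Glo, 30 min RT) after 40 h compound treatment at 37 C/5% CO2, using 300 parental DNA repair-proficient DT40 cells per well.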

Experiment [2] can be described thus: qHTS assay for identifying genotoxic compounds that show differential cytotoxicity against isogenic chicken DT40 cell lines with known DNA damage response pathways - Rev3 mutant cell line (AID 743014; note: nearly all actives have a fitted effect of over 55% in size; note: potency is the fitted concentration of half-maximal effect). (In qHTS, concentration-response curves come from the screen itself.)
Experiment [3] can be described thus: qHTS assay for identifying genotoxic compounds that show differential cytotoxicity against isogenic chicken DT40 cell lines with known DNA damage response pathways - Rad54/Ku70 mutant cell line (AID 743015). Note: potency is the fitted concentration of half-maximal effect; nearly all actives have a fitted effect of over 60% in size.
Experiment [4] is described as follows: qHTS assay to identify small molecule antagonists of the androgen receptor (AR) signaling pathway - cell viability counter screen (AID 743033; note: nearly all actives have a fitted effect of over 45% in size; note: potency is the fitted concentration of half-maximal effect).
A short description of experiment [5]: qHTS assay to identify small molecule antagonists of the thyroid receptor (TR) signaling pathway - cell viability counter screen (AID 743064). Note: nearly all actives have a fitted effect of over 50% in size. Note: potency is the fitted concentration of half-maximal effect. A digest of the protocol:
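Plate GH3.TRE-Luc cells; incubate 4 h at 37 °C; add compound, then T3 to 1 nM final; incubate 23.5 h; add CellTiter-Fluor; incubate 30 min at 37 °C, 5% CO2; read fluorescence.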

A short description of experiment [6]: qHTS assay to identify small molecule antagonists of the thyroid receptor (TR) signaling pathway (AID 743065). Note: potency is the fitted concentration of half-maximal effect; nearly all actives have a fitted effect of over 55% in size. The procedure, abridged:
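GH3.TRE-Luc rat pituitary cells carrying two TR response elements driving luciferase were plated for 4 h, given compound plus 1 nM T3 (final), and incubated 23.5 h at 37 C. ONE-Glo luminescence measured reporter inhibition; CellTiter-Fluor fluorescence tracked cytotoxicity.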

Experiment [7] relates to thyroid hormone receptor (rat, GH3 cells). The experiment in a line: qHTS assay to identify small molecule agonists of the thyroid receptor (TR) signaling pathway (AID 743066; calls by dose curve).
Experiment [8] concerns the target Estrogen receptor (Homo sapiens) (UniProt P03372). The experiment in a line: qHTS assay to identify small molecule antagonists of the estrogen receptor alpha (ER-alpha) signaling pathway (AID 743069; active = well fitted curve in the direction sought with a large enough effect in the signal ratio in the repeat runs, not every such curve was filed as active; inconclusive = weak or mixed curves, or effect the other way; inactive = no such curve, though single readings can be large or run the other way; the % refers to the signal ratio). The procedure, abridged:
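A 17beta-estradiol challenge was applied right after compound transfer to ER-alpha-UAS-bla HEK293 cells previously kept in charcoal-stripped serum. Plates stood 18 hr at 37C and 5% CO2; fluorescence was read following 2 hr FRET substrate loading at room temperature.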

Experiment [9] is described as follows: qHTS assay to identify small molecule antagonists of the estrogen receptor alpha (ER-alpha) signaling pathway - cell viability counter screen (AID 743074; calls by dose curve;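 note: HEK293 cells carrying ER-alpha-UAS-bla reporter stimulated with 17beta-estradiol; nearly all actives have a fitted effect of over 45% in size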; note: potency is the fitted concentration of half-maximal effect).
Experiment [10] concerns the target Estrogen receptor (Homo sapiens) (UniProt P03372). As to the kind of experiment: qHTS assay to identify small molecule agonists of the estrogen receptor alpha (ER-alpha) signaling pathway (AID 743075; calls by dose curve;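 note: HEK293 GripTite cells with ER-alpha and UAS-driven beta-lactamase reporter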; note: potency is the fitted concentration of half-maximal effect).
The target is the same in experiment [11]. As to the kind of experiment: qHTS assay to identify small molecule agonists of the estrogen receptor alpha (ER-alpha) signaling pathway using the BG1 cell line (AID 743079). Note: nearly all actives have a fitted effect of over 20% in size.
The nature of experiment [12]: qHTS assay to identify small molecule antagonists of the estrogen receptor alpha (ER-alpha) signaling pathway using the BG1 cell line (AID 743080; calls by dose curve;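 note: BG1 cells stimulated with 17beta-estradiol alongside compound; nearly all actives have a fitted effect of over 25% in size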; note: potency is the fitted concentration of half-maximal effect). A digest of the protocol: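 Luciferase inhibition measured with ONE-Glo after 30 min at RT in BG1Luc4E2 cells given test compounds and 17beta-estradiol for 21.5 h at 37 C; CellTiter-Fluor viability read in the same wells beforehand.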

Experiment [13] is described as follows: qHTS assay to identify small molecule antagonists of the estrogen receptor alpha (ER-alpha) signaling pathway using the BG1 cell line - cell viability counter screen (AID 743081).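 Note: compound given together with 17beta-estradiol as the ER stimulus; nearly all actives have a fitted effect of over 45% in size.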 Note: potency is the fitted concentration of half-maximal effect.
The target in the next experiment is Aromatase (Homo sapiens) (UniProt P11511). As to the kind of experiment: qHTS assay to identify aromatase inhibitors (AID 743083). Note: nearly all actives have a fitted effect of over 55% in size. Note: potency is the fitted concentration of half-maximal effect.
Experiment [14] in a line: qHTS assay to identify aromatase inhibitors - cell viability counter screen (AID 743084).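 Note: cells stimulated with testosterone during compound exposure; nearly all actives have a fitted effect of over 55% in size.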 Note: potency is the fitted concentration of half-maximal effect.
The target of experiment [15] is Androgen receptor (Homo sapiens) (UniProt P10275). As to the kind of experiment: qHTS assay to identify small molecule agonists of the androgen receptor (AR) signaling pathway (AID 743036; active = well fitted activation curve with a large enough effect in the signal ratio in the repeat runs, with a control signal flat, not every such curve was filed as active; inconclusive = weak or mixed curves, or effect the other way; inactive = no such curve, though single readings can be large or run the other way; the % refers to the signal ratio). A digest of the protocol: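 Reporter line: GeneBLAzer AR-UAS-bla-GripTite (HEK293). Steps: plate cells, 4 h rest, add compounds, 16 h at 37C, add LiveBLAzer B/G substrate, 2 h at RT, read fluorescence.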

The target is the same in experiment [16]. The experiment in a line: qHTS assay to identify small molecule agonists of the androgen receptor (AR) signaling pathway using the MDA cell line (AID 743040; note: nearly all actives have a fitted effect of over 20% in size). The procedure, abridged: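 Cell-based luciferase reporter: MDA-kb2, MMTV promoter (AR + GR response elements). 16 h compound exposure at 37C; ONE-Glo, 30 min RT, luminescence.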
A short description of experiment [17]: qHTS assay to identify small molecule antagonists of the androgen receptor (AR) signaling pathway using the MDA cell line - cell viability counter screen (AID 743041; note: nearly all actives have a fitted effect of over 45% in size; note: potency is the fitted concentration of half-maximal effect). A digest of the protocol:
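In this qHTS counter assay, fluorescence intensity after CellTiter-Fluor addition indicated viability of MDA-kb2 AR-luc cells given compounds and R1881 for 16 h at 37C.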

The target in experiment [18] is Androgen receptor (Homo sapiens) (UniProt P10275). As to the kind of experiment: qHTS assay to identify small molecule antagonists of the androgen receptor (AR) signaling pathway using the MDA cell line (AID 743042). The procedure, abridged: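 MDA-kb2 cells (human breast carcinoma, stably carrying an MMTV-luciferase reporter responsive to AR and GR) were plated at 3,000 cells/well and preincubated 5 hr at 37C, then given compound plus R1881 agonist for 16 h. ONE-Glo luminescence was read.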

Chain of Estrogen receptor (Homo sapiens) (P03372 whole entry, looked up): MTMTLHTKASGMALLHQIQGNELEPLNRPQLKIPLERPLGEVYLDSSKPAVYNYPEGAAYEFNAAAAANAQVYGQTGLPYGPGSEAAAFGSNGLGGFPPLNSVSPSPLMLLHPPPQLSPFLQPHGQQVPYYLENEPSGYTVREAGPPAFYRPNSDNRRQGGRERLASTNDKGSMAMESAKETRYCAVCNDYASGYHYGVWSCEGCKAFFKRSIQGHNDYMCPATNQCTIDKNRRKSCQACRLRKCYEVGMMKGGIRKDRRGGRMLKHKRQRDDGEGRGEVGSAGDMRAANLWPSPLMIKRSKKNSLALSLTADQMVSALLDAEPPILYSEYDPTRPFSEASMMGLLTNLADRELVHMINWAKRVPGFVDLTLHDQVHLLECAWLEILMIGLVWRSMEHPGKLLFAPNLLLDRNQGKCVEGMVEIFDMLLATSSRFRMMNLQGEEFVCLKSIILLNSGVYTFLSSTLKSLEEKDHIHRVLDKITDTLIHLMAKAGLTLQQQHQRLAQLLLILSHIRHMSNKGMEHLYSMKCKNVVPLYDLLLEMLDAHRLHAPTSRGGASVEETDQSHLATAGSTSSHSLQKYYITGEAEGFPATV
Chain of Androgen receptor (Homo sapiens) (P10275 whole entry, looked up): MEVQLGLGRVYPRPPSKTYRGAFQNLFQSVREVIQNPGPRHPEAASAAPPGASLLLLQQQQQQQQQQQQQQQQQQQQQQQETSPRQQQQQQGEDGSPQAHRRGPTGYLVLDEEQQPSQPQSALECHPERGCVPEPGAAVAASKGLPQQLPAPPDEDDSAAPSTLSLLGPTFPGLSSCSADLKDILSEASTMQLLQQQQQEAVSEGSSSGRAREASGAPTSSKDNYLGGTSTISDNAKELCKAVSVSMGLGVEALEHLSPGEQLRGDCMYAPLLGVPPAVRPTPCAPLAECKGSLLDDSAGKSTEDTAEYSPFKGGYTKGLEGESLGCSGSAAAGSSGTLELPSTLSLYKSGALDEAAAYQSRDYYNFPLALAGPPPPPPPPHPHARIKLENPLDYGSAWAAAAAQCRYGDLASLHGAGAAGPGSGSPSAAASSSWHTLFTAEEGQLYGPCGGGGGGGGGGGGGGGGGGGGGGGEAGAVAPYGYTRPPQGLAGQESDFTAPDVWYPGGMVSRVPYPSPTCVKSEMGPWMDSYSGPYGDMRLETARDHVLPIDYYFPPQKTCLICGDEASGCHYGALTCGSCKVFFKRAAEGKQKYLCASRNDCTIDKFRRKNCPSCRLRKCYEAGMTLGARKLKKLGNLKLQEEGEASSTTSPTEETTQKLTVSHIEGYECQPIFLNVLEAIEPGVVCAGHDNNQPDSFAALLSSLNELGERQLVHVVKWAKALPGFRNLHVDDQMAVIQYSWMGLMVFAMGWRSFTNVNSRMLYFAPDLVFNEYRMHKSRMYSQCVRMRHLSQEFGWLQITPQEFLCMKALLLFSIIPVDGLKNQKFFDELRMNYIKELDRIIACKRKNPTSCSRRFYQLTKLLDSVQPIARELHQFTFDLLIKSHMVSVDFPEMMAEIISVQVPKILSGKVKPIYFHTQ
Chain of Aromatase (Homo sapiens) (P11511 whole entry, looked up): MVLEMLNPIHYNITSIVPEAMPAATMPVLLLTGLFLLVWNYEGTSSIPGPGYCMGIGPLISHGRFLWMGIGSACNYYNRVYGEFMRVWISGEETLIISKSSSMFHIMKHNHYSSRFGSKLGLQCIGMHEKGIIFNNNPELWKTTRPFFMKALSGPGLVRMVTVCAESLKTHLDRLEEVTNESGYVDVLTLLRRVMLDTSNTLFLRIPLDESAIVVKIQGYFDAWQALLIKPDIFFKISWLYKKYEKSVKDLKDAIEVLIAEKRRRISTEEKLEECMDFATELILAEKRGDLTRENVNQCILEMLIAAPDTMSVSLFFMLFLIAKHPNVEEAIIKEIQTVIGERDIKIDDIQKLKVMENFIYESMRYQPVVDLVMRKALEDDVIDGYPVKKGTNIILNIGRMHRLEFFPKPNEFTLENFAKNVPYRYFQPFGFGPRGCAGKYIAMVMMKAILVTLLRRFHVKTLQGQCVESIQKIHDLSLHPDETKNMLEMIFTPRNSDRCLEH

`N#CCCC(Br)(C#N)CBr` (stereo not given): the Potency was 4.33 µM (active) in experiment [1]; 6.11 µM (active) in experiment [2]; 7.7 µM (active) in [3]; 24.5 µM (active) in [4]; 15.4 µM (active) in experiment [5]; 13.7 µM (active) in experiment [6]. In addition, the Potency is 24.3 µM (active) in the experiment with Aromatase (Homo sapiens) and 27.3 µM (active) in experiment [14]. Besides, the molecule was classed as inactive in experiment [7]. Moreover, the Potency result in experiment [8], in experiment [9], in [10], in experiment [11], in experiment [12] and in experiment [13] was “inactive” in each case.
Turning to `Oc1ccc(C2(c3ccc(O)cc3)c3ccccc3-c3ccccc32)cc1`, the Potency was 68.6 µM (active) in [1]; 43.3 µM (active) in [2]; 54.9 µM (active) in [4]; 27.3 µM (active) in [5]; 15.4 µM (active) in experiment [6]. Also, the molecule was called inactive in [7].
Turning to `O=C(CCl)Nc1ccccc1`, the Potency in [1] was 10.9 µM (active); in experiment [2] it was 10.9 µM (active); in experiment [17], 54.5 µM (active); in [18], 27.3 µM (active); in experiment [5], 24.3 µM (active); with Aromatase (Homo sapiens) it was 43.3 µM (active). Further, the Potency in experiment [14] was 27.3 µM (active). In addition, the Potency entry in experiment [15], in [16] and in experiment [10] was “inactive” throughout.
In the case of `C1CCC2CCCCC2C1` (stereo not given), the Potency entry in experiment [1], in experiment [2], in experiment [4], in [17], in experiment [5] and in experiment [8] was “inactive” each time. The Potency result (in experiment [9]; in experiment [10]; in experiment [11]; in experiment [12]; in [13]; with Aromatase (Homo sapiens)) was “inactive” each time. Besides, in [14], the Potency entry is “inactive”. Also, the outcome in experiment [7] was inactive.
Turning to `CCN(CC)C(=S)[S-].CCN(CC)C(=S)[S-].[Zn+2]`, the Potency in experiment [1] is 1.21 µM (active); in [2] it was 1.08 µM (active); in [3] it was 1.08 µM (active); in [4] it was 0.344 µM (active); in experiment [17], 0.96 µM (active); in experiment [5] it was 5.4 µM (active). Also, the Potency is 4.86 µM (active) in [9]; 54.5 µM [inconclusive] (active) in [10]; 42.9 µM (active) in experiment [13]; 0.096 µM (active) with Aromatase (Homo sapiens); 0.096 µM (active) in experiment [14].
As for `Oc1ccc2ccc3cccc4ccc1c2c34`, the Potency in experiment [1] is 30.6 µM (active); in experiment [2] it was 48.6 µM (active); in experiment [3] it was 30.6 µM (active). Also, the Potency result in experiment [4], in [17], in [9] and in [13] was “inactive” throughout.
On to `CCOP(=O)(NC(C)C)Oc1ccc(SC)c(C)c1` (stereo not given), for which the Potency in experiment [1] was 7.7 µM (active); in experiment [2], 18.8 µM (active); in experiment [3], 40.1 µM (active); in experiment [5], 61.1 µM (active). The Potency result in [16], in [17] and in experiment [14] was “inactive” each time.
Turning to `Clc1ccc(COC(Cn2ccnc2)c2ccc(Cl)cc2Cl)cc1` (stereo not given), the Potency in [2] is 16.8 µM (active) and 12.8 µM (active) and 9.65 µM (active); in experiment [3], 10.6 µM (active) and 16.1 µM (active) and 10.8 µM (active); in experiment [4] it was 40.7 µM (active) and 38.7 µM (active); in experiment [5] it was 13.3 µM (active) and 27.2 µM (active); in experiment [9], 45.7 µM (active) and 34.5 µM (active); in [12], 23.7 µM (active) and 60.9 µM (active). Further, the Potency with Aromatase (Homo sapiens) was 531 nM (active) and 255 nM (active) and 68.3 nM (active); in [14], 33.5 µM (active) and 45.3 µM (active) and 60.9 µM (active). Also, the molecule was classed as inactive in [7]. The Potency result in [13] is “inactive”.
In the case of `O=CC(Br)(Br)Br`, the Potency in experiment [2] was 24.3 µM (active); in [4], 21.8 µM (active); in [5], 19.3 µM (active); in experiment [6] it was 19.3 µM (active); in experiment [10] it was 21.8 µM [inconclusive] (active); with Aromatase (Homo sapiens) it was 10.8 µM (active). In addition, in [14], the Potency was 6.84 µM (active). The Potency result in experiment [17] and in experiment [13] was “inactive” each time. Moreover, in [7], the result was inactive.

These data come from PubChem BioAssay (Tox21).
